Source: the supplement of paper PMC11006884
The full data set covers some 6,500 targets. This sample favours those with a hit. About 2% of all pairs of compound and target were hits. A number with no mark means an inactive call.

These targets were tested with COC(=O)C#Cc1ccccc1 [methyl 3-phenylpropiolate] (assay: log2 ratio of iodoacetamide-alkyne labeling of the cysteine site, DMSO over compound (competition); higher = stronger covalent engagement of the cysteine by the compound, active = 1 or more). Details: 500 µM; treatment time 1 h; system: HEK293T cell lysate.
Procedure, shortened: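 The log2 competition ratio per cysteine is defined as mean reporter intensity in control channels over mean reporter intensity in compound channels. Lysate from HEK293T cells (2 mg/mL) received electrophile (500 µM) or vehicle for 1 h at ambient temperature, followed by iodoacetamide alkyne for 1 h. Samples were clicked to sCIP-TMT reagents, pooled, trypsin-digested overnight at 37 °C, streptavidin-enriched, acid-eluted and run on Orbitrap Eclipse LC-MS/MS with FAIMS, with quantification in FragPipe. Three replicates with duplicate channels were used, and any cysteine quantified in only one replicate was excluded.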

Chain of UniProt P08047 (P08047 whole entry, looked up): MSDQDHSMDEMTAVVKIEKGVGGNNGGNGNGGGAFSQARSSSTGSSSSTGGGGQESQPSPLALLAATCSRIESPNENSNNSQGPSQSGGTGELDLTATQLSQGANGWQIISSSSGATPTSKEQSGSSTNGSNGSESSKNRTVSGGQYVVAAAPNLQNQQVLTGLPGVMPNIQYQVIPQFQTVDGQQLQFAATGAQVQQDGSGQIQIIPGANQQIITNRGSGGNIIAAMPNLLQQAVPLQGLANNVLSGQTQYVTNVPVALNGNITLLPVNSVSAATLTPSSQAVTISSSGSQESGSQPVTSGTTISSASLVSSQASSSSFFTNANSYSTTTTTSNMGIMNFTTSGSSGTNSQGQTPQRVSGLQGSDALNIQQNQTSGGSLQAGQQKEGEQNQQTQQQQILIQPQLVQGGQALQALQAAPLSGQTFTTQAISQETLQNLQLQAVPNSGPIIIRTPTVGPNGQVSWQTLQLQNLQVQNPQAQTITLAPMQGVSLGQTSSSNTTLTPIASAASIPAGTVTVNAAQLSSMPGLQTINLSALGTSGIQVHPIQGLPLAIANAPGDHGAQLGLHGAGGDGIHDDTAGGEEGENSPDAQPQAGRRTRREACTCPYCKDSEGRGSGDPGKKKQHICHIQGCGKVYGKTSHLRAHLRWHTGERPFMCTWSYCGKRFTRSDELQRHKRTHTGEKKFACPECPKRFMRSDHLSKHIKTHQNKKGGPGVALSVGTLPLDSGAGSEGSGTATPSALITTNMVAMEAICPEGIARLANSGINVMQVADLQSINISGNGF
Chain of UniProt P42765 (P42765 whole entry, looked up): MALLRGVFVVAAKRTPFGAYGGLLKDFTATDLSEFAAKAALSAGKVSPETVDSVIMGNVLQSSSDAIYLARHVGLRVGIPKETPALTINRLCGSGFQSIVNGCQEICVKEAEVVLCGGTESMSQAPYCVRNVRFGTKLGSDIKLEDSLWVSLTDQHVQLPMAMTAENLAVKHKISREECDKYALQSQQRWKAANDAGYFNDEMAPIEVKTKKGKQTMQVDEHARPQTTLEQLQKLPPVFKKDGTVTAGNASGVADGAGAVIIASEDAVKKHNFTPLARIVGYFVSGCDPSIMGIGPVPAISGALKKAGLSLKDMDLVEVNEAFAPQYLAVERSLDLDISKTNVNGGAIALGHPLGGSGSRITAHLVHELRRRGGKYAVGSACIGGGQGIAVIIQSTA
Chain of UniProt P22307 (P22307 whole entry, looked up): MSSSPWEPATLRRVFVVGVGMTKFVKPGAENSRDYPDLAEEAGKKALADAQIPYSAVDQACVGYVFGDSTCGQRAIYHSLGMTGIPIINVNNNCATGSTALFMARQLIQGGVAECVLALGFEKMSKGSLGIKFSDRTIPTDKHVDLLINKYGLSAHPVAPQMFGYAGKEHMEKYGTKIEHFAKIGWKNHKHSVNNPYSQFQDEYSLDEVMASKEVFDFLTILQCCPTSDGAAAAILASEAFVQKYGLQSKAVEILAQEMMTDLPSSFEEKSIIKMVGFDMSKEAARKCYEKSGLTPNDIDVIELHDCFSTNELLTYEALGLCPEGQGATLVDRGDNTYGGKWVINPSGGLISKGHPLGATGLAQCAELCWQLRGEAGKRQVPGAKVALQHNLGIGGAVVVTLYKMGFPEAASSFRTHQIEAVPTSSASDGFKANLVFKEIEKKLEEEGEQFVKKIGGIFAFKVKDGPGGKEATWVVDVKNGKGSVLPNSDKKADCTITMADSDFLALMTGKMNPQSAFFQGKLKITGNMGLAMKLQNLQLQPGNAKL
Chain of UniProt P10599 (P10599 whole entry, looked up): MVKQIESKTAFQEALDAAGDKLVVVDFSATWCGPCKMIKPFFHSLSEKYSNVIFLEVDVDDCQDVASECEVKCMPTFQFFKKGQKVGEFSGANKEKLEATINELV
Chain of UniProt P38117 (P38117 whole entry, looked up): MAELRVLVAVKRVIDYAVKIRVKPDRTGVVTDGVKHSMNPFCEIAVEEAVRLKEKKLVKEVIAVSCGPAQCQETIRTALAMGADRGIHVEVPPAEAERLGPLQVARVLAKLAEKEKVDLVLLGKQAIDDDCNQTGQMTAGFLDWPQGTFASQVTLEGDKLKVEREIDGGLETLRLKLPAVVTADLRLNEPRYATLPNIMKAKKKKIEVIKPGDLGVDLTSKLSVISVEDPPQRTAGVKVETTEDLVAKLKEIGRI
Chain of UniProt P51570 (P51570 whole entry, looked up): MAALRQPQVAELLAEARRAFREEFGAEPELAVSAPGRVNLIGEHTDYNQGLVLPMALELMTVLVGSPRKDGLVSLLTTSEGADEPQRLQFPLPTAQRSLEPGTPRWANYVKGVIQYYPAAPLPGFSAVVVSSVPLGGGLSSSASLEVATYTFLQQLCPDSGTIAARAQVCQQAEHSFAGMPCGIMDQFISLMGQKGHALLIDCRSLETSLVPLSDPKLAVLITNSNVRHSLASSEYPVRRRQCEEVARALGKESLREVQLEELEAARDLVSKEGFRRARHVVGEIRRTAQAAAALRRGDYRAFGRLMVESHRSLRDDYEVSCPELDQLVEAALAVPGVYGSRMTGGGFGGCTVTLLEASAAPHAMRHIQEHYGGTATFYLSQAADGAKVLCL
Chain of UniProt O95835 (O95835 whole entry): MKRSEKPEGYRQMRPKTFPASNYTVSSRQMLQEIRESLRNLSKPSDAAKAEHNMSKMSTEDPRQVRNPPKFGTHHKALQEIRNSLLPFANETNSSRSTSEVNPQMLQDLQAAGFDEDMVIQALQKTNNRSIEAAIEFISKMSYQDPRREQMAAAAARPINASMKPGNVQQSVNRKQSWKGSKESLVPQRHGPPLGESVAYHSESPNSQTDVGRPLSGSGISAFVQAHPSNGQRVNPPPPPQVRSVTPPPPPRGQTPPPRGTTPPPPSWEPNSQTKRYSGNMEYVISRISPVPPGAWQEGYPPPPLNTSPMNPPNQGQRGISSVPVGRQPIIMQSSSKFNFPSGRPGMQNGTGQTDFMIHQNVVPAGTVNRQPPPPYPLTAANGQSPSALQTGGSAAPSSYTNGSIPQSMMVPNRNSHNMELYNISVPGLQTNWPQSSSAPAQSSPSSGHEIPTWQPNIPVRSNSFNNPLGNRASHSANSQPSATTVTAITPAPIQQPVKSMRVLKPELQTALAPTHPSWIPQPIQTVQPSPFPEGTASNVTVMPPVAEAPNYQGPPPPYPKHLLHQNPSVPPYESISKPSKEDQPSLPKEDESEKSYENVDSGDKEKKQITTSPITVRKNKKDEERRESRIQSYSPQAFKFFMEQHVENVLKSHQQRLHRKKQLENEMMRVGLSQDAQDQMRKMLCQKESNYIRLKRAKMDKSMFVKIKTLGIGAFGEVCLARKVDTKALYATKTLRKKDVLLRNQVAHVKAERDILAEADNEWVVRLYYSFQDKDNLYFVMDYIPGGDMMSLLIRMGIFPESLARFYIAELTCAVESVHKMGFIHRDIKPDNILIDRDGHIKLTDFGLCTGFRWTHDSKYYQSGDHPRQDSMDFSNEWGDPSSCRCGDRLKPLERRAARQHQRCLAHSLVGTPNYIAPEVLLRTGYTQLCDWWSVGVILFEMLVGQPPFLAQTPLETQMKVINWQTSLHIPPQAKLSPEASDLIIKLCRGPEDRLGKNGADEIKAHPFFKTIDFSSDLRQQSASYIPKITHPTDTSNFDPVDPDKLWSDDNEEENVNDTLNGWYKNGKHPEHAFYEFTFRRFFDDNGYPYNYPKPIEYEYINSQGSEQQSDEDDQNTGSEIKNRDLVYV
Chain of UniProt P07195 (P07195 whole entry, looked up): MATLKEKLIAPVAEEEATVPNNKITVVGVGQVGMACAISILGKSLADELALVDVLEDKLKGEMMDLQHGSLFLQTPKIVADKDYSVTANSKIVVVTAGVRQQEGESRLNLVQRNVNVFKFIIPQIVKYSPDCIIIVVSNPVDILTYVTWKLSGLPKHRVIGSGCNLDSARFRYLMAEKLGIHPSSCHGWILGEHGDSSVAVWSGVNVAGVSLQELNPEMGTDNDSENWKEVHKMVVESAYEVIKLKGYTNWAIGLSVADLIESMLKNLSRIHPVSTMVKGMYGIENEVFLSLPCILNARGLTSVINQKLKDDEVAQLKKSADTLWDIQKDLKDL
Chain of UniProt P49069 (P49069 whole entry): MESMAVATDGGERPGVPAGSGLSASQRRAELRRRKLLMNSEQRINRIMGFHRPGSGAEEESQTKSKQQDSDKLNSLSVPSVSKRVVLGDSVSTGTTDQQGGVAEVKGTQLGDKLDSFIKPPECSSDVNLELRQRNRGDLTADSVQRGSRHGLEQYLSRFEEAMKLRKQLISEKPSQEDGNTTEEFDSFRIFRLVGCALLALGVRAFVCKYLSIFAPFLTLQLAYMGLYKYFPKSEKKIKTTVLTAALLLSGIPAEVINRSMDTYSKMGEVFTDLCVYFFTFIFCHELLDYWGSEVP
Chain of UniProt P45973 (P45973 whole entry, looked up): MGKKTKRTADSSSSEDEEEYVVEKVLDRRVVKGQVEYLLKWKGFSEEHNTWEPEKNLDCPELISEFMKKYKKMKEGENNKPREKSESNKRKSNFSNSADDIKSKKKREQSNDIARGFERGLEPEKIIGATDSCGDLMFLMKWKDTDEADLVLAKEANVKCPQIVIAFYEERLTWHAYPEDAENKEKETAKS
Chain of UniProt P40227 (P40227 whole entry, looked up): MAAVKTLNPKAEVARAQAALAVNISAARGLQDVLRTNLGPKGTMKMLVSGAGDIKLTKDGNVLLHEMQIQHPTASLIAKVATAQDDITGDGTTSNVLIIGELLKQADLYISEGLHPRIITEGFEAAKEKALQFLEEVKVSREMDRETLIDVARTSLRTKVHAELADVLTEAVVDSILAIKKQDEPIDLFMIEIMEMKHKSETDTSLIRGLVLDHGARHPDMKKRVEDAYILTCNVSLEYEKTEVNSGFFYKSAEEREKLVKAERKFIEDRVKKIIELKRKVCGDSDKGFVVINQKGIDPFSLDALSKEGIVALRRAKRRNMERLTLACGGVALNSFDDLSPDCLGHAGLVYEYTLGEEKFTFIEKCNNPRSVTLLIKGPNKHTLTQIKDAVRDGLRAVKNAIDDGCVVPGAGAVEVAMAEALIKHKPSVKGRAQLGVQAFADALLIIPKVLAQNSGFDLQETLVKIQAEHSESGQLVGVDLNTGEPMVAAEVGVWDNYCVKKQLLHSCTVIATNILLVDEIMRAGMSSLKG

Target | log2 ratio of iodoacetamide-alkyne labeling
SCP2 C94 (UniProt P22307) | 0.136
CCT6A C282 (UniProt P40227) | 0.13
CAMLG C123 (UniProt P49069) | 0.308
TXN C35 (UniProt P10599) | 1.14 (active)
SMC2 C585 (UniProt O95347) | 0.258
PPP2R1A C154 (UniProt P30153) | 0.637
EEF2 C567 (UniProt P13639) | 0.0358
CRKL C249 (UniProt P46109) | 1.61 (active)
MAP1B C2088 (UniProt P46821) | 0.329
MCM3 C319 (UniProt P25205) | -0.032
GALK1 C351 (UniProt P51570) | 0.243
UniProt P26367_C94 | 0.097
ACAA2 C116 (UniProt P42765) | 1.22 (active)
PARP1 C429 (UniProt P09874) | 0.192
CBX5 C133 (UniProt P45973) | 0.17
SP1 C604 (UniProt P08047) | -0.0454
JUP C90 (UniProt P14923) | 0.305
UniProt P41250_C616 | -0.119
LDHB C294 (UniProt P07195) | -0.0731
LATS1 C885 (UniProt O95835) | 0.423
TMPO C570 (UniProt P42166) | 1.16 (active)
ETFB C71 (UniProt P38117) | 0.579
